# Laboratory results taken from publication PMC7862700, “An all-to-all approach to the identification of sequence-specific readers for epigenetic DNA modifications on cytosine”.
# Tests used:
# Test in all cases: DAPPL (digital affinity profiling via proximity ligation, sequencing); 10 mM Tris-HCl pH 7.5, 50 mM NaCl, 1 mM DTT, 4% glycerol, room temperature, 30 min; GST-TFs on glutathione beads, 16-mer random dsDNA library, 0.1% formaldehyde crosslink after washing; high values mean tight binding
# FLI1 = biological target: T1, FLI1 (Homo sapiens, UniProt Q01543 1-452); settings: protein: recombinant; tags: N-terminal GST; dsDNA, one strand shown
# T1 sequence: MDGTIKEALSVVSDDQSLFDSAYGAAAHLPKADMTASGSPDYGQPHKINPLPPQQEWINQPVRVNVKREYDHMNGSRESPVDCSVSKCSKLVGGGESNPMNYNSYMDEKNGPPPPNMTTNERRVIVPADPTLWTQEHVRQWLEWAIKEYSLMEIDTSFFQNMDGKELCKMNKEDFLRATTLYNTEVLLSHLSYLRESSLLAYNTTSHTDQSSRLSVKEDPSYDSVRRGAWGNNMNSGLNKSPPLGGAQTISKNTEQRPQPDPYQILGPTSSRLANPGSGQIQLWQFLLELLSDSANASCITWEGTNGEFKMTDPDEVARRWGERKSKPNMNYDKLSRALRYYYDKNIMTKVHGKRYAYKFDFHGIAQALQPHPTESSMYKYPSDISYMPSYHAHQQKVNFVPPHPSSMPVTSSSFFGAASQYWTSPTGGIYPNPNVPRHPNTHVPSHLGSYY
# Summary of the method: (§1)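 A tag-only sample was pooled with DNA-barcoded human transcription factors that had been expressed in yeast as GST fusions and captured on glutathione beads. The pools were incubated for 30 min at room temperature with 200 nmole of a random double-stranded 16-mer DNA library in Tris/NaCl/DTT/glycerol buffer, then washed, crosslinked with 0.1% formaldehyde, proximity-ligated (BsaI/T4 ligase, 1 h, 37 °C), PCR-amplified and sequenced on an Illumina NextSeq500. Binding signal is each hexamer's read frequency for a factor divided by its frequency for the tag-only sample.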
# ELK1 = biological target: T2, ELK1 (Homo sapiens, UniProt P19419 1-428); settings: protein: recombinant; tags: N-terminal GST; dsDNA, one strand shown
# T2 sequence: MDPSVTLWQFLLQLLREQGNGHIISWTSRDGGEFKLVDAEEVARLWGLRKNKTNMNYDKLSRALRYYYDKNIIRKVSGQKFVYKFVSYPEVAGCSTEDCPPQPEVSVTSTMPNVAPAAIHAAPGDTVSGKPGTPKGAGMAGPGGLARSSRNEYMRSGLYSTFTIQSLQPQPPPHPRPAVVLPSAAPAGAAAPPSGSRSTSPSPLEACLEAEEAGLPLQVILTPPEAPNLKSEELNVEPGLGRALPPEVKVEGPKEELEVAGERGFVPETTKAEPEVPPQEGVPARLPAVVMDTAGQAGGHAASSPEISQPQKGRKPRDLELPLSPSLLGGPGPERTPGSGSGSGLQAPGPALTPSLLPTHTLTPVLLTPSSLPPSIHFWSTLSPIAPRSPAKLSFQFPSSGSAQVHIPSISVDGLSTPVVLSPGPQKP
# Summary of the method: as §1
# GABPA = biological target: T3, GABPA (Homo sapiens, UniProt Q06546 1-454); settings: protein: recombinant; tags: N-terminal GST; dsDNA, one strand shown
# T3 sequence: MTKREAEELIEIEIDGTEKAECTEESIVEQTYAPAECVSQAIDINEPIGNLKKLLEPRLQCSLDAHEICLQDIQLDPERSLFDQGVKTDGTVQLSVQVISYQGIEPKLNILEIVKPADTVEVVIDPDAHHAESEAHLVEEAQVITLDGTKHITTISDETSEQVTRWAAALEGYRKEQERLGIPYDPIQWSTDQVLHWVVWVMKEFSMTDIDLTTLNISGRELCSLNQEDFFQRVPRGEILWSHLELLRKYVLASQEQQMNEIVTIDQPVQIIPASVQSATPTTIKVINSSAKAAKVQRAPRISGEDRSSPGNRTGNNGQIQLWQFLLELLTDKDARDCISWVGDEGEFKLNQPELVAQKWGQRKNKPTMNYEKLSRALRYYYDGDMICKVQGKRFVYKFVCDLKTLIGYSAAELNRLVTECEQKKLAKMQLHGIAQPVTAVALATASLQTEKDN
# Summary of the method: as §1
# ERG = biological target: T4, ERG (Homo sapiens, UniProt P11308 1-479); settings: protein: recombinant; tags: N-terminal GST; dsDNA, one strand shown
# T4 sequence: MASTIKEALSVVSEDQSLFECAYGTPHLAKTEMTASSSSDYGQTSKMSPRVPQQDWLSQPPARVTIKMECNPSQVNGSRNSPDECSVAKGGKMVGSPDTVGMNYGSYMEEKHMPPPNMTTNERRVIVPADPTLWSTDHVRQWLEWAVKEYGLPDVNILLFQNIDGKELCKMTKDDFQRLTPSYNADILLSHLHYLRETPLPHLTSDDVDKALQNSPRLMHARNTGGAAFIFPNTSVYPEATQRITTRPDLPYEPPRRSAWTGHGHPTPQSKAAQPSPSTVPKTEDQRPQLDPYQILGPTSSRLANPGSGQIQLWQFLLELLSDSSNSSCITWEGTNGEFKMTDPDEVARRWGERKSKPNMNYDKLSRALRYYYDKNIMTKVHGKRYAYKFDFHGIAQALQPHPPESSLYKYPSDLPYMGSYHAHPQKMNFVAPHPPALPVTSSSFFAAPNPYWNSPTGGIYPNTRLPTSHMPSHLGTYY
# Summary of the method: as §1
# ELF1 = ELF1 (Homo sapiens, UniProt P32519 1-619); settings: protein: recombinant; tags: N-terminal GST; dsDNA, one strand shown
# ELF1, sequence (P32519 whole entry): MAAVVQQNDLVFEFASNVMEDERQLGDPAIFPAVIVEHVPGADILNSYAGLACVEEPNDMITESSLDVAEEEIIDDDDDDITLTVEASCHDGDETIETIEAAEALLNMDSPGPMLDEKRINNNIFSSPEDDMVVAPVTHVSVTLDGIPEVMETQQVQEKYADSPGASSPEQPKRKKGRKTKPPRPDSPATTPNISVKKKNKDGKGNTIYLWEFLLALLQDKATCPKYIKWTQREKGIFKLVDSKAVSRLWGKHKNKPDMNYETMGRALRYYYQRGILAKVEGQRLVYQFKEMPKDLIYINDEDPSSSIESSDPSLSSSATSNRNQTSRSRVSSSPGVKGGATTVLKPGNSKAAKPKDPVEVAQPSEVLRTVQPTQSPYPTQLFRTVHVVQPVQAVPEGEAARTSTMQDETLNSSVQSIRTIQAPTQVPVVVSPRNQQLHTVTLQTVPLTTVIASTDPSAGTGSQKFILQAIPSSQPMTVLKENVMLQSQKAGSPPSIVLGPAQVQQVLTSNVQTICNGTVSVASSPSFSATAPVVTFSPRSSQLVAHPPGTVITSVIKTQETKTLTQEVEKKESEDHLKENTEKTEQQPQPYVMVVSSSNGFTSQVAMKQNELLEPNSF
# Summary of the method: as §1
# EHF = biological target: T5, EHF (Homo sapiens, UniProt Q9NZC4 1-300); settings: protein: recombinant; tags: N-terminal GST; dsDNA, one strand shown
# T5 sequence: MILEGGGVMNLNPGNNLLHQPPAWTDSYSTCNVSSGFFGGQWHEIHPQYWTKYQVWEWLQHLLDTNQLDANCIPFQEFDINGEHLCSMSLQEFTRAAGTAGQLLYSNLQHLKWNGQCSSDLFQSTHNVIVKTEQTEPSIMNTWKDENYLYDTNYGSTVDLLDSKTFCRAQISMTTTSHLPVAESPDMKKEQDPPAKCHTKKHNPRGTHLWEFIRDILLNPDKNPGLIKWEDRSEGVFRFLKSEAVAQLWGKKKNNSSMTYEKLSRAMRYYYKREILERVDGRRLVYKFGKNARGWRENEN
# Summary of the method: as §1
# SPI1 = SPI1 (Homo sapiens, UniProt P17947 1-270); settings: protein: recombinant; tags: N-terminal GST; dsDNA, one strand shown
# Summary of the method: as §1
# SPIB = SPIB (Homo sapiens, UniProt Q01892 1-262); settings: protein: recombinant; tags: N-terminal GST; dsDNA, one strand shown
# SPIB, sequence (Q01892 whole entry): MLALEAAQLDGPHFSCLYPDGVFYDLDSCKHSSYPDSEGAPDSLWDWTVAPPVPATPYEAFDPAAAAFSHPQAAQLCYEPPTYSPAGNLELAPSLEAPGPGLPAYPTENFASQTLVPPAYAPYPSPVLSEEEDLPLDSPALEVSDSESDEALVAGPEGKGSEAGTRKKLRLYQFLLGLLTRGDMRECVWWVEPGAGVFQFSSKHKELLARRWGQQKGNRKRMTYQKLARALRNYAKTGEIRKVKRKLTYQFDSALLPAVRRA
# Summary of the method: as §1
# ELK3 = biological target: T6, ELK3 (Homo sapiens, UniProt P41970 1-407); settings: protein: recombinant; tags: N-terminal GST; dsDNA, one strand shown
# T6 sequence: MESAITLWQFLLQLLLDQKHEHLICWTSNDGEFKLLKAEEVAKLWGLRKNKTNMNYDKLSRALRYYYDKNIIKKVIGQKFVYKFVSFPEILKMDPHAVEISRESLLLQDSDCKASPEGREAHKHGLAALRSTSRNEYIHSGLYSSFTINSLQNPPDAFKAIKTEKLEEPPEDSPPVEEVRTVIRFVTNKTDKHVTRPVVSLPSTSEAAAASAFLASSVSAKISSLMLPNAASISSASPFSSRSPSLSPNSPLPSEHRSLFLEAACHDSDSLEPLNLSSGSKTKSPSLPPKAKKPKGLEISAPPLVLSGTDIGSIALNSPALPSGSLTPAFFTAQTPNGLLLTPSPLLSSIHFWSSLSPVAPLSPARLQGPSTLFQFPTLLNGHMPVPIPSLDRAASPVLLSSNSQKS
# Summary of the method: as §1
# FEV = biological target: T7, FEV (Homo sapiens, UniProt Q99581 1-238); settings: protein: recombinant; tags: N-terminal GST; dsDNA, one strand shown
# T7 sequence: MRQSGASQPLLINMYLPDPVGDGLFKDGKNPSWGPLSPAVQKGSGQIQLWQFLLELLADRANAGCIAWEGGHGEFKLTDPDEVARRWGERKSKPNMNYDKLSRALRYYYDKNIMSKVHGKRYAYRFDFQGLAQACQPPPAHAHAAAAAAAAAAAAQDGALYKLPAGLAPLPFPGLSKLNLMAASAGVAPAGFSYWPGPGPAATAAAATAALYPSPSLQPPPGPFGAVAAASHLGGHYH
# Summary of the method: as §1
# ETV5 = ETV5 (Homo sapiens, UniProt P41161 1-510); settings: protein: recombinant; tags: N-terminal GST; dsDNA, one strand shown
# ETV5, sequence (P41161 whole entry): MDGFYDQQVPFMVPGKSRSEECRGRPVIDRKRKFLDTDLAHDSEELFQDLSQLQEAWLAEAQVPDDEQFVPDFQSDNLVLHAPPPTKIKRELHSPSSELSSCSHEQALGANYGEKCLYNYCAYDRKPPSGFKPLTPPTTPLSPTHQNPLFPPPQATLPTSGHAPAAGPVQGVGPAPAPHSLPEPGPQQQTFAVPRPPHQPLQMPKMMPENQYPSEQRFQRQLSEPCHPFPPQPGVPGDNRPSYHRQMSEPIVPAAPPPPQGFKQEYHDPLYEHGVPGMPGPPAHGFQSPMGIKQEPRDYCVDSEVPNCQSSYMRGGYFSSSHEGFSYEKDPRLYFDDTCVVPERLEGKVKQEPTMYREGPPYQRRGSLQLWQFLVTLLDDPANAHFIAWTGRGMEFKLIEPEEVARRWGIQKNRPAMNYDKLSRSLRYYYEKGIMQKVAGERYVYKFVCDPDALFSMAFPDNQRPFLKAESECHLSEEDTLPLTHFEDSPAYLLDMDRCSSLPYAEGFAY
# Summary of the method: as §1
# HSF1 = HSF1 (Homo sapiens, UniProt Q00613 1-529); settings: protein: recombinant; tags: N-terminal GST; chain copies: 3; dsDNA, one strand shown
# HSF1, sequence (Q00613 whole entry): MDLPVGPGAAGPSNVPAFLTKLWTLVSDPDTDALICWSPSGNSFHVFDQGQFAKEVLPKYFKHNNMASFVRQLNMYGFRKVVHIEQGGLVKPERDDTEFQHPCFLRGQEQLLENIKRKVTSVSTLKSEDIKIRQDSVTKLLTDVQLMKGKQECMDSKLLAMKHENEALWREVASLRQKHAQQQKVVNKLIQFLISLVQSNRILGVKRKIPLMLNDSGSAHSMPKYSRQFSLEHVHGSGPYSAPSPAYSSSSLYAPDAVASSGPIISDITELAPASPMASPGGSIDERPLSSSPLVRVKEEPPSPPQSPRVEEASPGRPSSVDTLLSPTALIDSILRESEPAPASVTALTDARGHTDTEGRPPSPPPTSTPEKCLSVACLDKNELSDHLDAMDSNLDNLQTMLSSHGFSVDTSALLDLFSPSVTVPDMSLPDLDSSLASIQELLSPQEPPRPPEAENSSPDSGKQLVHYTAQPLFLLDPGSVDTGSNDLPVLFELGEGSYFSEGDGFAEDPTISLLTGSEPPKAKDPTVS
# Summary of the method: as §1
# SPIC = biological target: T8, SPIC (Homo sapiens, UniProt Q8N5J4 1-248); settings: protein: recombinant; tags: N-terminal GST; dsDNA, one strand shown
# T8 sequence: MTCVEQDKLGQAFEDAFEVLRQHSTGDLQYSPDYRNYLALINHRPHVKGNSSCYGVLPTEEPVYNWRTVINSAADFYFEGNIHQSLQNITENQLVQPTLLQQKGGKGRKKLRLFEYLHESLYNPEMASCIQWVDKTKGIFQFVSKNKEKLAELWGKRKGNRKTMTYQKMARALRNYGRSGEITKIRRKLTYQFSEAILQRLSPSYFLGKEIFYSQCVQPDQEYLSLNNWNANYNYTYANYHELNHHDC
# Summary of the method: as §1
# ELF4 = ELF4 (Homo sapiens, UniProt Q99607 1-663); settings: protein: recombinant; tags: N-terminal GST; dsDNA, one strand shown
# ELF4, sequence (Q99607 whole entry): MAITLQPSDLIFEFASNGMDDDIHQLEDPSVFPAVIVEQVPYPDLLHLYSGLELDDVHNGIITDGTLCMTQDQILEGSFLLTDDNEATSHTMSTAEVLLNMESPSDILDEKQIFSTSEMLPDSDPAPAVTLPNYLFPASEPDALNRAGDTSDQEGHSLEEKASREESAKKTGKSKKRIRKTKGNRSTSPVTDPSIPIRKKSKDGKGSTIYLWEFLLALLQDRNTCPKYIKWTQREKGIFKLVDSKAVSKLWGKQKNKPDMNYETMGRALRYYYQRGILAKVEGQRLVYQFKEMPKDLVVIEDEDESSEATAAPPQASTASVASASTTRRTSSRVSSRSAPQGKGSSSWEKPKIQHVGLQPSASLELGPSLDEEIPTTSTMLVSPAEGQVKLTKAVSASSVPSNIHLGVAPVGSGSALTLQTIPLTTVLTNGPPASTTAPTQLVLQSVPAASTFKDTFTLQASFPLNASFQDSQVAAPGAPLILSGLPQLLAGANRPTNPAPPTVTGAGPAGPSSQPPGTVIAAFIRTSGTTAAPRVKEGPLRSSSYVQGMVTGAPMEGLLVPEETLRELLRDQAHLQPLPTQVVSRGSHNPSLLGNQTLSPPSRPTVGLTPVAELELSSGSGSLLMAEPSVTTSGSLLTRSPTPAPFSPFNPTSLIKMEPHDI
# Summary of the method: as §1
# ELK4 = biological target: T9, ELK4 (Homo sapiens, UniProt P28324-2 1-405); settings: protein: recombinant; tags: N-terminal GST; dsDNA, one strand shown
# T9 sequence: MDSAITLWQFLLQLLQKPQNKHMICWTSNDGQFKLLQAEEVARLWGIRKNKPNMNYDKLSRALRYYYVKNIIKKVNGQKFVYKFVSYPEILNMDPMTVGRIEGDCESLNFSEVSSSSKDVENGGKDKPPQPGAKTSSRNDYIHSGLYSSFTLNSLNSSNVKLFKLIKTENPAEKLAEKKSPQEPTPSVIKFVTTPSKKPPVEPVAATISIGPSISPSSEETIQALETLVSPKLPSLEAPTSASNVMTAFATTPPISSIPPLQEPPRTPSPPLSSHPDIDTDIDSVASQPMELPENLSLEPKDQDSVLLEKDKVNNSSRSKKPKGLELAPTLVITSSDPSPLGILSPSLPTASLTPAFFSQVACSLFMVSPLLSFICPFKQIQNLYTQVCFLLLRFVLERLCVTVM
# Summary of the method: as §1
# ETV2 = biological target: T10, ETV2 (Homo sapiens, UniProt O00321 1-342); settings: protein: recombinant; tags: N-terminal GST; dsDNA, one strand shown
# T10 sequence: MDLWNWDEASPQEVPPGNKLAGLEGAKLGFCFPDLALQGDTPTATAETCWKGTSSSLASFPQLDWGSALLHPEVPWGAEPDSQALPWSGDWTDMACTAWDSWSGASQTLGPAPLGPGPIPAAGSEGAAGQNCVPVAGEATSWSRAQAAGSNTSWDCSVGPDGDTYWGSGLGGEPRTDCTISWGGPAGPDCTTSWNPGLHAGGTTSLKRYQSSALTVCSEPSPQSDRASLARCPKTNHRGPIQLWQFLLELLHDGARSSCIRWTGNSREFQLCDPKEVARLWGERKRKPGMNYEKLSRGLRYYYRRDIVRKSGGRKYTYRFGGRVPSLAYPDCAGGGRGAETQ
# Summary of the method: as §1
# ELF3 = biological target: T11, ELF3 (Homo sapiens, UniProt P78545 1-371); settings: protein: recombinant; tags: N-terminal GST; dsDNA, one strand shown
# T11 sequence: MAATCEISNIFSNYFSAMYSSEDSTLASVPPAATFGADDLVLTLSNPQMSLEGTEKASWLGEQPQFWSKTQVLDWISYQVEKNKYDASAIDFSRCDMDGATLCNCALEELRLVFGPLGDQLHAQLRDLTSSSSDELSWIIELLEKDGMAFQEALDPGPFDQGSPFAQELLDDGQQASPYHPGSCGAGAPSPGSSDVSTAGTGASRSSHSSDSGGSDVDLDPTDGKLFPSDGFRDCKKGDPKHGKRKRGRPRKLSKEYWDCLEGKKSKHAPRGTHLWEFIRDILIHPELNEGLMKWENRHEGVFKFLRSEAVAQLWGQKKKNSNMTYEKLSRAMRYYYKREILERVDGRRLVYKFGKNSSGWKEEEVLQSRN
# Summary of the method: as §1
# CRX = CRX (Homo sapiens, UniProt O43186 1-299); settings: protein: recombinant; tags: N-terminal GST; dsDNA, one strand shown
# CRX, sequence (O43186 whole entry): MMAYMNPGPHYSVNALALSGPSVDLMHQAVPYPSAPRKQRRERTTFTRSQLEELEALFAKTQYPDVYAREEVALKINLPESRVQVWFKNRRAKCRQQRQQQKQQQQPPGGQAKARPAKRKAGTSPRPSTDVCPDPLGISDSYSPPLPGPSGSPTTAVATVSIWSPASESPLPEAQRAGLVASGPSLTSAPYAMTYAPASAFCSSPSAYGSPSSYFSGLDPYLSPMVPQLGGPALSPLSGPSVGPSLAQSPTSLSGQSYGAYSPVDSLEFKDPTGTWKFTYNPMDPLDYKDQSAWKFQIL
# Summary of the method: as §1
# ETV1 = ETV1 (Homo sapiens, UniProt P50549 1-477); settings: protein: recombinant; tags: N-terminal GST; dsDNA, one strand shown
# ETV1, sequence (P50549 whole entry): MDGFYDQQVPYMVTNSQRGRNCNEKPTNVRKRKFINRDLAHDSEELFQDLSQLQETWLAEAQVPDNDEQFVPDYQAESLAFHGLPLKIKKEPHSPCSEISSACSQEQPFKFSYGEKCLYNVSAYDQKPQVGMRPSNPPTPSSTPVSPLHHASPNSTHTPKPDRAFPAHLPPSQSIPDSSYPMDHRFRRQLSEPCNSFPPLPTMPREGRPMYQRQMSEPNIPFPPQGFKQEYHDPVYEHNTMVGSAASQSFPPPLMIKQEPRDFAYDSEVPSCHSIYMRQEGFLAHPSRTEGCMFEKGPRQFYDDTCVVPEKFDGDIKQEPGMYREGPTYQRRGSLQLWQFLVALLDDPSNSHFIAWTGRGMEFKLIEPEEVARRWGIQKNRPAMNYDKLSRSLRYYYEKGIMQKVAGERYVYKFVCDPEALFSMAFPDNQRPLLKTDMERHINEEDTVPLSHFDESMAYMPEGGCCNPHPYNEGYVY
# Summary of the method: as §1
sequence,measurement,setting,value
TCCATC,binding signal,FLI1,"1.28 fold enrichment (6-mer frequency, TF over GST control)"
same,binding signal,ELK1,"1.28 fold enrichment (6-mer frequency, TF over GST control)"
same,binding signal,GABPA,"1.15 fold enrichment (6-mer frequency, TF over GST control)"
same,binding signal,ERG,"1.17 fold enrichment (6-mer frequency, TF over GST control)"
same,binding signal,ELF1,"1.29 fold enrichment (6-mer frequency, TF over GST control)"
same,binding signal,EHF,"1.2 fold enrichment (6-mer frequency, TF over GST control)"
same,binding signal,SPI1,"1.19 fold enrichment (6-mer frequency, TF over GST control)"
same,binding signal,SPIB,"1.16 fold enrichment (6-mer frequency, TF over GST control)"
same,binding signal,ELK3,"1.28 fold enrichment (6-mer frequency, TF over GST control)"
same,binding signal,FEV,"1.21 fold enrichment (6-mer frequency, TF over GST control)"
same,binding signal,ETV5,"1.22 fold enrichment (6-mer frequency, TF over GST control)"
same,binding signal,HSF1,"1.16 fold enrichment (6-mer frequency, TF over GST control)"
same,binding signal,SPIC,"1.06 fold enrichment (6-mer frequency, TF over GST control)"
same,binding signal,ELF4,"1.13 fold enrichment (6-mer frequency, TF over GST control)"
same,binding signal,ELK4,"1.26 fold enrichment (6-mer frequency, TF over GST control)"
same,binding signal,ETV2,"1.32 fold enrichment (6-mer frequency, TF over GST control)"
same,binding signal,ELF3,"1.11 fold enrichment (6-mer frequency, TF over GST control)"
same,binding signal,CRX,"1.15 fold enrichment (6-mer frequency, TF over GST control)"
same,binding signal,ETV1,"1.17 fold enrichment (6-mer frequency, TF over GST control)"
